What was measured:
Experiment in all cases: PBM binding z-score (relative to random genomic background probes); higher = stronger binding; sequences stand for … in GC…GCGATTGACAGCGTAGAATGAAGG
[1] = tested on: FXR:RXRa (NR concentration 270 nM, RXRa partner concentration 90 nM)
How it was run: (§1)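 Probes were double-stranded and carried 34-nt variable regions with direct-repeat seeds, single-nucleotide variants, half-site ablations and random human genomic background sequences, printed on custom Agilent 4×180K protein-binding microarrays. Arrays were incubated 1 h with ligand-free nuclear receptor dimers in PBS pH 7.4, 2% milk, 0.02% Triton X-100, 1 mM DTT, 0.2 mg/mL BSA and 0.4 mg/ml salmon testes DNA. Antibodies against each partner (one per run) detected binding, and scanned fluorescence was regression-normalized. Binding z-scores use the random background probes as reference.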

[2] = tested on: LXRa:RXRa (NR concentration 270 nM, RXRa partner concentration 90 nM)
How it was run: as §1

[3] = tested on: LXRa homodimer (NR concentration 270 nM)
How it was run: as §1

[4] = tested on: LXRb:RXRa (NR concentration 270 nM, RXRa partner concentration 90 nM)
How it was run: as §1

[5] = tested on: LXRb homodimer (NR concentration 270 nM)
How it was run: as §1

[6] = tested on: PPARa:RXRa (NR concentration 270 nM, RXRa partner concentration 90 nM)
How it was run: as §1

[7] = tested on: PPARg:RXRa (NR concentration 180 nM, RXRa partner concentration 90 nM)
How it was run: as §1

[8] = tested on: PPARg:RXRa 270nM:90nM, anti-RXR (NR concentration 270 nM, RXRa partner concentration 90 nM)
How it was run: as §1

[9] = tested on: PPARg:RXRa 30nM:10nM, anti-RXR (NR concentration 30 nM, RXRa partner concentration 10 nM)
How it was run: as §1

[10] = tested on: PPARg:RXRa 90nM:30nM, anti-RXR (NR concentration 90 nM, RXRa partner concentration 30 nM)
How it was run: as §1

Sequence	PBM binding z-score [1]	PBM binding z-score [2]	PBM binding z-score [3]	PBM binding z-score [4]	PBM binding z-score [5]	PBM binding z-score [6]	PBM binding z-score [7]	PBM binding z-score [8]	PBM binding z-score [9]	PBM binding z-score [10]
AGAACGAGGGCACGCTGAGTTCATAGCAGAGTAG	2.2	3.15	1.02	1.45	-0.593	3.12	2.52	2.43	0.373	1.47
CCTACTGGGCCAAGGTTATTGATCAGTCAAAGCA	0.116	0.594	-0.113	0.269	-0.596	1.78	2.64	3.06	0.701	2.48
CCTCGGGGGACAGAAGGTCAGAGCTGTCCGCTTT	2.39	3.78	0.464	3.58	2.95	3.5	0.517	2.66	0.439	1.51
ATCGAAGGGTCGACGAGGTGAGTATACACCGTTT	1.51	0.812	-0.587	0.951	-0.33	2.44	1.3	0.831	0.448	0.6
TAGCCTAGGTCAGATCGGGCAAGTATACGCTATA	1.87	1.1	-0.305	0.779	-0.322	1.74	0.654	0.623	-0.284	0.343
TCTGCTAGGTCAACGATGATCAGCTAATCTGCTA	3.12	1.96	-0.355	1.52	-0.366	3.32	2.74	2.86	2.03	2.38
TAGCCTAGGTCGTGCGGGCCAGTATAGTGTCGGC	-0.111	-0.0321	-0.956	-0.439	-0.768	0.275	-0.525	-0.186	-0.812	-0.477
CCTAGCAGGCCAGGGTCACTTAAGCATTTCGCTT	1.75	1.64	-0.562	1.91	-1.39	2.77	0.597	1.54	-0.349	0.831
TGAATGAGGTTAAAGATCGGGGAACGTGGCGTCG	2.84	2.61	-0.0577	1.64	0.61	4.29	4.54	5.57	3.66	5.49
CAAACTAGGTCACCGGAAGTTCAAAGTCCGCATG	5.16	5.88	4.93	4.26	1.06	5.9	9.18	7.54	5.95	7.54
CTCGAAAAGTCGTGCTCAGGTGAGTATACCAAAC	0.362	0.378	-0.0855	0.084	-0.108	0.252	-0.24	-0.203	-0.421	-0.205
CGAAGGAGGGCATGAGTTGATAGCAAATGCCGAT	-0.0276	-0.0888	-0.504	-0.073	-0.785	0.988	1.13	1.1	0.326	0.97
AGAATGATGTTAAGATCAGGGAAACAGAATACAT	-0.488	-0.548	-0.153	-0.269	-0.588	-0.205	0.948	-0.174	0.282	-0.132
TCATGTAGGTAAAGGTGAAAGTCGAACGATATGA	1.05	1.11	-0.13	1.23	-0.337	3.46	4.4	4.72	4.32	4.81
AGAATGAGGTTATAAAGATCAGGGAATTGCGGTC	1.45	1.31	0.315	1.17	0.00236	2.65	1.58	2	0.752	1.52
CCGACTGGGGCATAAGGTTCCCATAAGCCAGCCC	-0.429	-0.436	-0.915	-0.62	-1.28	0.156	0.836	1.45	-0.116	1.19
GCCTGTAGATCAAGGTTAAGAAAGACTAAGCTAA	0.000969	0.697	-0.269	0.679	-0.964	1.28	0.434	1.19	0.0672	0.861
AGAATGAGGTTATATGTAGATCAGGGAAGAAAGT	2.11	1.96	0.495	1.82	0.548	3.26	2.33	2.5	0.823	1.87
TCATATAGGTAAAGGGTGAAAGTCGGTGTGGTAA	1.34	1.71	0.489	1.71	0.233	4.48	7.16	7.21	7.16	7.63
GCTAGTTGGTCAGTAAAAGCTCACACACCGGTCG	-0.135	-0.249	-0.0683	-0.56	-0.539	-0.386	0.13	-0.0391	-0.355	-0.193
GCGACTGGGGCATCAGCAGGTTACGATAACTTAA	-0.306	-0.214	-0.449	0.641	-0.638	1.38	1.05	0.876	-0.247	0.263
GCTAGTTGATCAGTAAAAGGTCACACACCGGTCG	3.16	4.73	4.21	3.98	0.478	4.53	2.11	4.16	1.58	3.46
ACTAGCAGGCCAGGTTTGGGTCACTCAAACAAAG	-0.191	-0.164	-0.504	0.269	-0.651	0.985	-0.123	0.025	-0.537	-0.199
CCTCGGAGGACAGAAGGTCAGAGCCGTCCGCTTT	1.62	1.72	0.422	1.2	-0.824	1.93	-0.186	0.948	-0.897	0.277
CCTACTGGGCCACGGAAGGTCATTGATTCAGTGA	1.94	2.96	2.27	2.25	-0.194	3.5	3.4	3.37	1.05	2.35

Sequence	PBM binding z-score [1]	PBM binding z-score [2]	PBM binding z-score [3]	PBM binding z-score [4]	PBM binding z-score [5]	PBM binding z-score [6]	PBM binding z-score [7]	PBM binding z-score [8]	PBM binding z-score [9]	PBM binding z-score [10]
AGTACGAGGGCACGCTGAGTTGATAGCAGAGTAG	0.909	0.941	-0.408	0.078	-0.497	1.63	1.26	0.976	-0.181	0.652
CCTTACGGGTCACTCCAGGTTACAGCATCGGAGT	4.9	7.35	2.06	4.72	0.0209	4.42	3.74	3.8	1.1	2.64
ACTATTAGTTGACTTAGGCCAACCGATACGACGC	0.313	0.281	0.278	0.209	1.1	0.0554	1.05	0.478	0.505	0.622
CCTACTGGGCAATTCAGAGGTCATTGATCATATG	2.49	4.41	6.82	3.68	0.374	3.51	0.682	2.06	0.0551	0.942
CAAACTAGGTGACAGAGGTCAAAGTCCGTGCGTA	4.84	5.47	4.88	5	1.14	5.75	7.83	6.75	4.75	6.85
CTACCAAGGTGAACAAGGGCGTTGATTACTATTC	0.636	0.274	-0.543	0.44	-0.701	1.39	0.678	0.967	-0.0752	0.624
TTATATAGGTAAACAGGTGAAAGTCCGTAAGTTA	0.62	0.679	0.481	0.738	0.246	3.31	5.61	4.75	2.93	4.41
TCATTTAGGTAAATGCTAGGTGAAAGTCCGATCT	0.568	0.673	0.0938	0.395	0.604	1.41	0.312	1.97	3.57	2.65
TCTCGGAGGACACGAATGTCAGAGCTTTCCAGAG	0.579	-0.0398	-0.547	-0.175	-0.958	0.22	-0.0172	0.69	1.96	1.29
ATATGTAGGTTATCGGGTCTTTCAGTTTGCGCAT	0.832	1.52	1.05	1.64	1.21	3.2	5.24	4.68	2.04	3.97
CCAGACAGGTGAAAGGTACCTCAGTCTGGTACGC	-0.0455	0.27	-0.338	0.286	-0.978	2.28	3.4	4.94	2.26	4.17
TTACCAAGGTGAGCTGAGGTCGTGGATCCAACTC	1.09	0.85	-0.734	0.827	-1.47	2.1	0.337	0.913	0.0501	0.449
CCGACGGGGGCATAAGGTTACCATAAGCCAGCCC	3.27	4.13	0.249	4.27	3.6	3.87	2.48	3.54	1.17	2.82
CAAACTAGGTCTAGGTCAAAGTCGGTTTGTGCCA	1.86	2.04	1.3	1.73	0.0723	3.34	2.95	3.82	1.2	3.03
AATACAGGGTCACTAGGCCGGAGTAGGTACGAAT	5.72	5.1	0.78	3.77	1.05	5.36	6.6	6.03	2.5	4.78
ACTCGGAAGACAAAGGTCAGAGCTACGCCAGTGA	3.29	3.7	1.47	3.28	0.387	4.48	4.43	4.75	2.83	4.83
AATACAGGGTCATTGTAGGCCAGAGTACGCACAG	7.11	6.93	3.2	5.09	1.47	5.93	6.15	5.54	2.4	4.29
ATCGAAAGGTCGACGACGTGAGTATACACCGTTT	3.9	3.08	-0.00126	2.61	0.501	4.21	2.29	2.7	0.988	1.77
CCTTACGGGTCACTGTCAGGTTATAGCATTTGGA	5.05	4.27	0.129	3.23	-0.0879	4.73	3.83	4.04	1.22	2.8
TCGAGTAGGTTAGGGGCATACAGAATGGCGTCGA	0.679	0.555	-0.335	0.825	-0.198	1.39	1.04	1.65	1.4	1.6
TAGCCTAGGTCCGATCGGGCCAGTATACGCTATA	-1.62	-1.4	-0.978	-1.3	-1.45	-0.907	-0.184	-1.28	-1.09	-1.31
GCTGCTAGGTCAGGTTGATCAGCTAACGGGTACG	1.01	0.585	-0.478	0.353	-0.451	1.47	0.663	0.926	-0.231	0.36
ATCGAAAGGTCGTGAGTTGAGTATACAGAAAGGC	4.98	3.53	0.0498	2.99	0.743	4.84	3.55	3.9	1.82	2.85
ATCTCTAGGTAACCAAGTTCAGTCAATGCCGAAC	0.839	1.13	1.15	1.16	0.769	1.56	0.836	0.815	0.185	0.74

Reference: the supplement of paper PMC6555819
